Shown is part of a subset that was picked to be rich in hits.
HIV RNase H inh-1: HIV-1 RT RNase H inhibitors, primary screen, biochemical, fluorescence | Gag-Pol polyprotein (Human immunodeficiency virus type 1 group M subtype B (isolate … | inhibition, % at 10 µM | RT-RNase H RNA/DNA duplex cleavage | hit rate 1.9% among 65,000; in the data active = inhibition above about 50%
HIV RNase H inh-2: HIV-1 RT RNase H inhibitors, retest, confirmation, biochemical; shares compounds with HIV RNase H inh-1; hit rate 39% among 1,000; inhibition, % at 10 µM; AID 651, 2007; Recombinant RT RNase H, fluorescent RNA/DNA duplex cleavage; in the data active = inhibition above about 48%; inconclusive = no clear call, values can overlap the other calls
* hit, by the source's call; ? = inconclusive.

SMILES	HIV RNase H inh-1	others
O=C(Cn1nnc(-c2cccc(C(F)(F)F)c2)n1)NC1CCCC1	-12
Oc1ccccc1C1=Nc2ncnn2C(c2ccc(F)cc2)C1 (stereo not given)	-4
Cc1cc(C)cc(OCC(=O)Nc2nonc2NC(=O)COc2cc(C)cc(C)c2)c1	78*	HIV RNase H inh-2=67*
CCn1c(=O)cc(OCC(=O)Nc2ccc(Cl)cn2)c2ccccc21	20
CCn1c(SCC(=O)c2ccc(O)c(O)c2)nnc1-c1ccccc1OC	81*	HIV RNase H inh-2=62*
COc1ccc(C(O)C(CC(=O)NCCCOC(C)C)C(=O)NCCCOC(C)C)cc1OC (stereo not given)	-13
Cn1c(=O)cc(SCC(=O)NCC2CCCO2)c2ccccc21 (stereo not given)	-10
COc1ccc(C2=Nn3c(nnc3-c3cccnc3)SC2)cc1OC	-17
CC(=O)c1ccc(OCC(O)CN(C)Cc2cccs2)cc1 (stereo not given)	-5
c1ccc(-c2nn3c(-c4ccncc4)nnc3s2)nc1	64*	HIV RNase H inh-2=47
CCN1CCN(c2ncnc3c2cnn3-c2ccc(C)cc2C)CC1	-7
COc1ccc(C2C3=C(CC(C)(C)CC3=O)Nc3c2c(=O)[nH]c2nc(C)nn32)cc1 (stereo not given)	-13
CCC(=O)Nc1sc2c(c1C(N)=O)CCC2	-11
Cc1cc(C(F)F)n2ncc(C(=O)NCc3ccccc3)c2n1	-3
O=c1[nH]c(=O)n(-c2ccc(F)cc2)c(O)c1C=Nc1ccccc1N1CCCC1	74*	HIV RNase H inh-2=62*
Cc1ccc(C(C)C)c(OCCNc2nc3c(c(=O)n(C)c(=O)n3C)n2C)c1	-6
CCn1c(SCC(=O)Nc2ccc3c(c2)OCO3)nnc1-c1ccccc1O	3
Cc1oc(C)c2c(=O)ccc3c(c12)OC(N)=C(C#N)C3c1ccccc1 (stereo not given)	-5
Clc1ccc(Cn2cccc2C2=NCCO2)cc1	28
Cn1c(-c2ccc3c(c2)OCO3)cnc1NC(=O)CCC(=O)NCCc1ccccc1	84*	HIV RNase H inh-2=42
COc1ccc(N2C(=O)C(Cl)=C(N(CCO)Cc3ccccc3)C2=O)cc1	30
CCCCN(C)C(=O)c1sc2ncn(CC)c(=O)c2c1C	-21
CC(NC(=O)c1cccnc1)c1ccc2c(c1)OCO2 (stereo not given)	5
CC(=O)N1CCN(c2ccc(N=Cc3c(O)n(-c4ccc(Cl)cc4)c(=O)[nH]c3=O)cc2)CC1	12
Cc1onc(-c2ccccc2Cl)c1C(=O)Nc1sc2c(c1C#N)CCC2	42
SMILES	HIV RNase H inh-1	others
O=S(=O)(c1ccc(S(=O)(=O)N2CCCN(Cc3ccccc3)C2)cc1)N1CCCCCC1	-4
COc1cccc(-c2nnc3n2N=C(c2cccc(Br)c2)CS3)c1	54*	HIV RNase H inh-2=?
CCCCn1c(CCC(=O)O)ccc1-c1cccs1	-10
COc1cc(C2CC(=O)N3CN(c4ccccc4C)CSC3=C2C#N)cc(OC)c1OC (stereo not given)	66*	HIV RNase H inh-2=83*
O=c1[nH]c2ccc(Br)cc2c(-c2ccccc2)c1N1CCOCC1	-3
N#Cc1c(-c2cccnc2)c2c([nH]c1=S)CCCC2	90*	HIV RNase H inh-2=69*
O=C(Nc1ccccn1)[C@@H]1CCC(=O)N1C(=O)OCc1ccccc1	4
O=C(NCCC1=CCCCC1)C1COc2ccccc2O1 (stereo not given)	-1
CCOC(=O)N1CCN(C(=O)c2ccc(Cn3c(=S)[nH]c4cc5c(cc4c3=O)OCO5)cc2)CC1	-3
N#CC1=C2SCN(Cc3ccccc3)CN2C(=O)CC1c1cccs1 (stereo not given)	65*
O=C1CC(N2CCN(Cc3ccc4c(c3)OCO4)CC2)C(=O)N1CCc1ccccc1 (stereo not given)	-9
CC(C)OCCCNc1ncnc2c1[nH]c1ccccc12	-10
CCOC(=O)C(NCc1ccccc1OC)(NC(C)=O)C(F)(F)F (stereo not given)	-7
COc1cc(C(=O)O)cc(Br)c1OC1CCCC1	-1
CC1=C(C(=O)Nc2ccccc2C)C(c2ccc(C)o2)C2=C(CCCC2=O)N1 (stereo not given)	-2
Cc1nnc(NC(=O)Oc2ccccc2)s1	-1
CCCSc1nnc(Cn2c(=O)sc3ccccc32)n1C	-13
COc1cccc(/C=N/n2c(C)c3c(C)nnc(C)c3c2C)c1O	10
Cc1sc(CO)c(Sc2ccccc2)c1C(=O)O	38
COc1ccc(CNC(=O)COc2ccc(S(=O)(=O)NC(C)C)cc2)cc1	-1
Cc1ccc2[nH]c3nc(SCCN4CCOCC4)nnc3c2c1	-19
Cc1noc(C)c1CSc1nc2sc(C)c(C)c2c(=O)n1C1CCCC1	-5
O=C(NCCn1ccc2ccccc21)c1ccc(S(=O)(=O)N2CCOCC2)cc1	-9
Cc1cc2ncn(CCOc3ccccc3C#N)c2cc1C	-23
Cc1cccc(C)c1OCC(=O)Nc1cccc(-c2nnc(-c3ccccc3)o2)c1	2
SMILES	HIV RNase H inh-1	others
COc1cc(NC(=O)c2cccc3c2C(=O)N(Cc2cccnc2)C3)cc(OC)c1OC	-22
Cc1nc2sc(C(=O)O)c(N)c2c2c1COC(C)(C)C2	9
Cc1ccc(/C(O)=C2\C(=O)C(=O)N(CCCN(C)C)C2c2ccccn2)cc1 (stereo not given)	-4
CCOC(=O)NC(=O)COC(=O)Cc1cc(OC)c(OC)c(OC)c1	-4
COc1ccc(-n2nnnc2S(=O)(=O)CC(=O)N2CCCCC2)cc1	29
C#CCNc1nc(CC)nc2c1nnn2Cc1ccccc1F	3
O=C(COc1ccccc1)Nc1nc(-c2ccc(S(=O)(=O)N3CCOCC3)cc2)cs1	66*	HIV RNase H inh-2=20
O=C(c1cccc(OC(F)F)c1)N1CCN(c2ncccn2)CC1	-3
Cc1cc(NC(=O)c2cc(C)on2)n(-c2ccccc2)n1	75*	HIV RNase H inh-2=50
Cc1ccc2c(=O)c(CN(C)C3CCN(C)CC3)c(C)[nH]c2c1C	-10
CCCn1c2c(c(O)c(C(=O)Nc3ccccc3)c1=O)CCCC2	-4
CCNC(=O)NC(=O)COC(=O)c1ccccc1SCC(=O)NC(=O)NCC	4
CCc1nnc2sc(-c3ccc(NC(=O)c4ccc5c(c4)OCCO5)cc3)nn12	4
O=C(c1ccc(CNS(=O)(=O)c2ccccc2)cc1)N1CCC2(CC1)OCCO2	8
Cc1ccc(C)c(/C(O)=C2\C(=O)C(=O)N(Cc3cccnc3)C2c2cccnc2)c1 (stereo not given)	-6
CC(C)OC(=O)c1c(N)sc2c1CCCC2	87*	HIV RNase H inh-2=?
CCOC(=O)c1sc(NC(C)=O)c(C(=O)OCC)c1C	-3
Cc1ccc2[nH]c(=O)c(CN(CCc3ccccc3)C(c3nnnn3Cc3ccco3)C(C)C)cc2c1 (stereo not given)	20
C/C=C/Cn1c(SC)nc2c1c(=O)[nH]c(=O)n2C	77*	HIV RNase H inh-2=?
Cc1noc(C)c1COC(=O)C1(c2cccc(F)c2)CCCC1	-35
CC(C)NC(=O)c1ccccc1NC(=O)CN(c1ccc2c(c1)OCO2)S(C)(=O)=O	-5
Cc1cccc(-c2nsc(SCC(=O)Nc3cc(C)on3)n2)c1	70*	HIV RNase H inh-2=48
O=S(=O)(c1ccc(Cl)c(C(F)(F)F)c1)N1CCN(CC(O)COCC2CCCO2)CC1 (stereo not given)	-1
COc1cccc(NC(=O)CSc2nnc(COc3ccc4c(c3)CCCC4)o2)c1	15
O=C(CSc1nc2ccccc2c(=O)n1Cc1ccco1)NCc1ccco1	-1

Compound activity deposited in PubChem by University of Pittsburgh Molecular Library Screening Center.
